Results taken from PubChem BioAssay.
Results filed as inconclusive are left out. Activity calls are given as the source filed them.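 The calls were made as follows, unless noted: active = normalized viability below 100% at a tested concentration; inactive = the rest.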

Key:
[1] = viability loss in pontine glioma line – cell-based, SU-DIPG-XVII, MIPE5.0, CellTiter-Glo, qHTS, dose response (AID 1347060; cut-off not given, nearly all actives have AC50 up to about 26 µM;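 as to AC50: cells exposed to compound for 48 hours before viability readout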); details: CellTiter-Glo ATP luminescence
[2] = viability loss in pontine glioma line – cell-based, SU-DIPG-XIII, MIPE5.0, CellTiter-Glo, qHTS, dose response (AID 1347064; cut-off not given, nearly all actives have AC50 up to about 23 µM;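 as to AC50: cells exposed to compound for 48 hours before the viability read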); details: CellTiter-Glo ATP luminescence
[3] = viability loss in pontine glioma line – cell-based, SU-DIPG-XXV, MIPE5.0, CellTiter-Glo, qHTS, dose response (AID 1347065; cut-off not given, nearly all actives have AC50 up to about 26 µM;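 also: cells exposed to compound for 48 hours before ATP readout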); details: CellTiter-Glo ATP luminescence
[4] = JHH-DIPG-1 glioma cell viability, MIPE5.0 library, CellTiter-Glo luminescence, qHTS (AID 1347067; cut-off not given, nearly all actives have AC50 up to about 26 µM;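 also: cells exposed to compound for 48 hours before readout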); details: JHH-DIPG-1 glioma viability, CellTiter-Glo ATP luminescence
[5] = growth inhibition of DIPG cells – cell-based, MIPE5.0 library, qHTS (AID 1347068; cut-off not given, nearly all actives have IC50 up to about 30 µM;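 as to IC50: cells exposed to compound for 48 hours before viability readout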); details: SU-DIPG-XXV viability
[6] = viability loss with induced miR-34 in A549 – imaging, A549 dox-inducible miR-34, nuclei and caspase counts, primary screen (AID 1347080;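 active = compounds whose cell count with miR-34 switched on is under 0.7 times the count with it off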); details: A549 miR-34 inducible, Hoechst nuclei count, 48 h
[7] = MELAS cybrid and Rieske KO viability enhancers – cell-based, MELAS cybrids, Rieske KO mouse fibroblasts, CellTiter-Glo, primary screen (AID 1508586;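 active = mean z-score across replicates of 1.96 or higher in either the MELAS or the Rieske mutant cell line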;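 also: z relative to plate mean and SD of compound and empty wells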); details: low glucose
[8] = drug combination growth inhibition, ovarian cancer – cell-based, oncology-focused library, rucaparib conditional, profiling panel (AID 1508598); details: patient-derived ovarian cancer cells, CellTiter-Glo viability, 144 h, stronger effect = lower value
[9] = stronger effect = lower value, cell number ratio, induced over uninduced
[10] = measured here: relative caspase fold change +Dox/-Dox
[11] = measured here: total cells with miR-34 induction, stronger effect = lower value
[12] = measured here: total cells without miR-34 induction
[13] = MELAS cybrid survival, CellTiter-Glo 48 h, stronger effect = higher value
[14] = Rieske KO mouse fibroblast survival, CellTiter-Glo 72 h
[15] = at 0.000305 µM, OCI-C5x cells, with rucaparib 10 µM, 100% = cells with rucaparib alone
[16] = at 0.000305 µM, OCI-C5x cells, without rucaparib
[17] = at 0.000305 µM, OCI-P5x cells, with rucaparib 20 µM, 100% = cells with rucaparib alone
[18] = at 0.000305 µM, OCI-P5x cells, without rucaparib
[19] = at 0.00122 µM, OCI-C5x cells, with rucaparib 10 µM, 100% = cells with rucaparib alone
[20] = at 0.00122 µM, OCI-C5x cells, without rucaparib
[21] = at 0.00122 µM, OCI-P5x cells, with rucaparib 20 µM, 100% = cells with rucaparib alone
[22] = at 0.00122 µM, OCI-P5x cells, without rucaparib
[23] = at 0.00488 µM, OCI-C5x cells, with rucaparib 10 µM, 100% = cells with rucaparib alone
[24] = at 0.00488 µM, OCI-C5x cells, without rucaparib
[25] = at 0.00488 µM, OCI-P5x cells, with rucaparib 20 µM, 100% = cells with rucaparib alone
[26] = at 0.00488 µM, OCI-P5x cells, without rucaparib
[27] = at 0.0195 µM, OCI-C5x cells, with rucaparib 10 µM, 100% = cells with rucaparib alone
[28] = at 0.0195 µM, OCI-C5x cells, without rucaparib
[29] = at 0.0195 µM, OCI-P5x cells, with rucaparib 20 µM, 100% = cells with rucaparib alone
[30] = at 0.0195 µM, OCI-P5x cells, without rucaparib
[31] = at 0.0781 µM, OCI-C5x cells, with rucaparib 10 µM, 100% = cells with rucaparib alone
[32] = at 0.0781 µM, OCI-C5x cells, without rucaparib
[33] = at 0.0781 µM, OCI-P5x cells, with rucaparib 20 µM, 100% = cells with rucaparib alone
[34] = at 0.0781 µM, OCI-P5x cells, without rucaparib
[35] = at 0.313 µM, OCI-C5x cells, with rucaparib 10 µM, 100% = cells with rucaparib alone
[36] = at 0.313 µM, OCI-C5x cells, without rucaparib
[37] = at 0.313 µM, OCI-P5x cells, with rucaparib 20 µM, 100% = cells with rucaparib alone
[38] = at 0.313 µM, OCI-P5x cells, without rucaparib
[39] = at 1.25 µM, OCI-C5x cells, with rucaparib 10 µM, 100% = cells with rucaparib alone
[40] = at 1.25 µM, OCI-C5x cells, without rucaparib
[41] = at 1.25 µM, OCI-P5x cells, with rucaparib 20 µM, 100% = cells with rucaparib alone
[42] = at 1.25 µM, OCI-P5x cells, without rucaparib
[43] = at 5 µM, OCI-C5x cells, with rucaparib 10 µM, 100% = cells with rucaparib alone
[44] = at 5 µM, OCI-C5x cells, without rucaparib
[45] = at 5 µM, OCI-P5x cells, with rucaparib 20 µM, 100% = cells with rucaparib alone
[46] = at 5 µM, OCI-P5x cells, without rucaparib

COc1nc(N)nc2c1ncn2C1OC(CO)C(O)C1O (stereo not given)
7440: cell count [6, 12]
inactive: outcome [1] | outcome [2] | outcome [3] | outcome [4] | outcome [5] | fold change [6, 9] 0.895 | z-score [7, 13] -0.422
0.879: fold change [6, 10]
6660: cell count [6, 11]
-0.253: z-score [7, 14]

C=CC(=O)Nc1cccc(Nc2nc(Nc3ccc(NC4CN(CCF)C4)cc3OC)ncc2C(F)(F)F)c1
1930: cell count [6, 11]
inactive: fold change [6, 9] 0.964 | z-score [7, 13] 0.32 | viability [8, 15] 115% | viability [8, 16] 107% | viability [8, 19] 122% | viability [8, 20] 120% | viability [8, 23] 123% | viability [8, 24] 114% | viability [8, 27] 118% | viability [8, 28] 108% | viability [8, 30] 103% | viability [8, 31] 102% | viability [8, 32] 115% | viability [8, 33] 103% | viability [8, 35] 132% | viability [8, 36] 127% | viability [8, 37] 106% | viability [8, 38] 104% | viability [8, 39] 119% | viability [8, 40] 126%
1.6: z-score [7, 14]
0.345: fold change [6, 10]
active: AC50 [1] 1480 nM | AC50 [2] 2350 nM | AC50 [3] 1320 nM | AC50 [4] 2630 nM | IC50 [5] 833 nM | viability [8, 17] 98.4% | viability [8, 18] 92.9% | viability [8, 21] 99.4% | viability [8, 22] 89.9% | viability [8, 25] 96.9% | viability [8, 26] 94.8% | viability [8, 29] 98.4% | viability [8, 34] 98.1% | viability [8, 41] 83.8% | viability [8, 42] 83.2% | viability [8, 43] 19.5% | viability [8, 44] 94.4% | viability [8, 45] 13.3% | viability [8, 46] 20%
2000: cell count [6, 12]

COc1nc(OCc2cccc(-c3ccccc3)c2C)ccc1CNCCNC(C)=O
active: AC50 [1] 7420 nM | AC50 [2] 8330 nM | AC50 [3] 9340 nM | AC50 [4] 9340 nM | IC50 [5] 14800 nM

C=CC(=O)Nc1cccc(Nc2nc(Nc3ccc(N4CCN(C(C)=O)CC4)cc3OC)ncc2C(F)(F)F)c1
2040: cell count [6, 11]
1.83: z-score [7, 14]
inactive: fold change [6, 9] 0.925 | z-score [7, 13] -0.595
0.348: fold change [6, 10]
2210: cell count [6, 12]
active: AC50 [1] 1480 nM | AC50 [2] 1660 nM | AC50 [3] 742 nM | AC50 [4] 1860 nM | IC50 [5] 1320 nM

Cc1nnc(C(C)C)n1C1CC2CCC(C1)N2CC[C@H](NC(=O)C1CCC(F)(F)CC1)c1ccccc1 (stereo not given in full)
active: viability [8, 17] 85.1% | viability [8, 18] 83.1% | viability [8, 20] 98.5% | viability [8, 21] 86.3% | viability [8, 22] 79.3% | viability [8, 25] 86.7% | viability [8, 26] 91.1% | viability [8, 29] 90.9% | viability [8, 30] 90.2% | viability [8, 33] 96% | viability [8, 34] 94% | viability [8, 36] 99.8% | viability [8, 37] 95.9% | viability [8, 38] 94.1% | viability [8, 41] 98.8% | viability [8, 42] 93.2% | viability [8, 45] 96.7% | viability [8, 46] 95.4%
inactive: outcome [1] | outcome [2] | outcome [3] | outcome [4] | outcome [5] | viability [8, 15] 106% | viability [8, 16] 101% | viability [8, 19] 107% | viability [8, 23] 105% | viability [8, 24] 107% | viability [8, 27] 113% | viability [8, 28] 107% | viability [8, 31] 117% | viability [8, 32] 107% | viability [8, 35] 111% | viability [8, 39] 118% | viability [8, 40] 108% | viability [8, 43] 108% | viability [8, 44] 112%

CN(C)c1ccc(-c2nc3ncc(Cl)c(N4CCN(CC(=O)Nc5nccs5)CC4)c3[nH]2)cc1
active: AC50 [1] 2290 nM | AC50 [2] 7230 nM | AC50 [3] 3230 nM | AC50 [4] 2290 nM | z-score [7, 13] 2.54
2120: cell count [6, 11]
2000: cell count [6, 12]
inactive: outcome [5] | fold change [6, 9] 1.06
0.825: fold change [6, 10]
-0.697: z-score [7, 14]

COc1ccc(S(=O)(=O)N(CCO)c2ccccc2CN(C)C/C=C/c2ccc(Cl)cc2)cc1
active: AC50 [1] 18600 nM | AC50 [2] 7420 nM | AC50 [3] 16600 nM | AC50 [4] 10500 nM | IC50 [5] 18600 nM

Cc1cc(Nc2ncc(Cl)c(Nc3ccccc3S(=O)(=O)C(C)C)n2)c(OC(C)C)cc1C1CCNCC1
inactive: fold change [6, 9] 0.935 | z-score [7, 13] -0.455
3520: cell count [6, 12]
3290: cell count [6, 11]
-0.428: z-score [7, 14]
active: AC50 [1] 2950 nM | AC50 [2] 1320 nM | AC50 [3] 934 nM | AC50 [4] 1660 nM | IC50 [5] 3320 nM
0.748: fold change [6, 10]

COc1cc(N2CCC(N)CC2)ccc1Nc1ncc(Cl)c(-c2c[nH]c3ccccc23)n1
active: AC50 [1] 525 nM | AC50 [2] 263 nM | AC50 [3] 209 nM | AC50 [4] 525 nM | IC50 [5] 742 nM
inactive: fold change [6, 9] 0.915 | z-score [7, 13] 0.226
2100: cell count [6, 12]
0.405: fold change [6, 10]
-0.504: z-score [7, 14]
1920: cell count [6, 11]
